This is a sample that favours compounds with a hit; in the whole collection about 2.9% have one here.
B2AR ag: human beta-2 adrenergic receptor agonism by FAP | Am2.2-beta2AR cells, FAP receptor internalization, flow cytometry | response, % (no concentration beside the values) | 340,000 compounds, 0.43% hits | AID 504454;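 active = response above a set limit, near 3 SD of response in nonfluorescent compounds, cut at about 42% in these data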
GRK2 aptamer HTS: human GRK2 inhibition via aptamer displacement. P25098. bead flow cytometry, FAM-aptamer displacement from GRK2. inhibition of aptamer binding, % at 10 µM. 330,000 compounds, 0.59% hits;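 active = inhibition of aptamer binding above 40%, roughly 3 SD of noise, on plates passing a quality check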;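 also: median bead fluorescence of bound FAM aptamer so fluorescent compounds give negative values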
MEKK2 mut-MEK5: signal of MEK5 binding to mutant human MEKK2 PB1 domain; AID 1530; percent response, % at 10 µM; 290,000 compounds, 0.35% hits; bead flow cytometry, Alexa488-MEK5 binding to MEKK2 mutant; in the data active = percent response above about 24%, passing the limit was not always enough
MEKK3 PB1 HTS: MEKK3-MEK5 PB1 interaction, increase or decrease; bead-based flow cytometry, Alexa488-MEK5 binding to MEKK3; actives lie on both sides; 0 = blocked by unlabeled MEK5, 100 = vehicle; binding response (% of control), % at 10 µM; 290,000 compounds, 1.4% hits;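 active = binding response more than 3 SD above or below the average of its plate-row segment, actives on both sides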;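 also: Alexa488 bead fluorescence after subtracting the streptavidin-only scavenger bead signal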
Target sequence (Q99759 whole entry, looked up): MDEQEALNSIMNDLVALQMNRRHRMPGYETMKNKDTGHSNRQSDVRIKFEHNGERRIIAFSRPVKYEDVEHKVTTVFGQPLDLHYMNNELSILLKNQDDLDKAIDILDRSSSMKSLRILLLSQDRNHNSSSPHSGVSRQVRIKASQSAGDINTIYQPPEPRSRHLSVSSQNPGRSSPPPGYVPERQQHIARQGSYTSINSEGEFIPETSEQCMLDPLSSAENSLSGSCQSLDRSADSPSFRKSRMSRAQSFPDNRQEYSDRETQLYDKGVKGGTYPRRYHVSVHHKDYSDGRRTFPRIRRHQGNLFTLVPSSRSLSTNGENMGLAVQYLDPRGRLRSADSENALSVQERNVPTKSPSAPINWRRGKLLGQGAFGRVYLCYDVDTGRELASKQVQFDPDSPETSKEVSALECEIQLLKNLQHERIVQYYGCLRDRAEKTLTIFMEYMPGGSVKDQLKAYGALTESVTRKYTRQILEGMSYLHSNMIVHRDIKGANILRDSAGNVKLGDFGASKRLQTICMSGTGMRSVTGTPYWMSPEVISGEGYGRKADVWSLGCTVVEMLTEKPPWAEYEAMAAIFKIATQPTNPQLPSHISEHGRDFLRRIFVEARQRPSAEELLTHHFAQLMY
MEKK2 WT-MEK5: raises or lowers MEK5 binding to wildtype human MEKK2 PB1 domain. bead flow cytometry, Alexa488-MEK5 binding to MEKK2 WT; actives lie on both sides. Q9Y2U5. 290,000 compounds, 1.1% hits. AID 1531. binding response (% of control), % at 10 µM; in the data active = binding response below about 67% or above about 130%
MEKK2wt confirm: raises or lowers MEK5 binding to wildtype human MEKK2, retest. shares compounds with MEKK3 PB1 HTS. bead flow cytometry, Alexa488-MEK5 binding to MEKK2 WT; actives lie on both sides. binding response (% of control), % at 10 µM. 5,900 compounds, 2.4% hits. AID 1892; in the data active = binding response below about 16% or above about 210%; inactive = in between
MEKK2mut confirm: signal of MEK5 binding to mutant human MEKK2, retest. bead flow cytometry, Alexa488-MEK5 binding to MEKK2 mutant. percent response, % at 10 µM. 5,900 compounds, 2% hits. shares compounds with MEKK3 PB1 HTS; in the data active = percent response mostly above about 71%, no sharp cut-off; inactive = mostly below about 38%;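 also: higher means compound restores mutant binding toward wildtype level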
MEKK3-MEK5 inh: confirmation of inhibitors of MEK5 binding to human MEKK3; shares compounds with MEKK3 PB1 HTS; bead flow cytometry, Alexa488-MEK5 binding to MEKK3; hits give low values; binding response (% of control), % at 10 µM; 5,900 compounds, 1.8% hits;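 active = binding response below 72% of control, or above a set upper limit, though filed actives all read lower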;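 also: 100% = DMSO only wells and 0% = binding blocked by excess unlabeled MEK5; lower values mean stronger disruption of MEK5 binding to MEKK3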
The depositor's hits bear a star; / = no result shown; [ ] = another dose, or the depositor's remark.

SMILES	B2AR ag	GRK2 aptamer HTS	MEKK2 mut-MEK5	MEKK3 PB1 HTS	MEKK2 WT-MEK5	MEKK2wt confirm	MEKK2mut confirm	MEKK3-MEK5 inh
O=C(O)c1nn(CCOc2c(Cl)cccc2Cl)c(=O)c2ccccc12	-1.5	0.0	0.0	104.0	102.0	/	/	/
Fc1ccc(CNC(=S)NCc2ccc(F)cc2)cc1	-8.6	1.0	6.0	103.0	104.0	/	/	/
O=C(Nc1ccc(F)cc1F)c1cc(Cl)sc1Cl	-6.1	0.0	3.0	100.0	98.0	/	/	/
CCOc1cccc(C(=O)NC(=S)Nc2cccc(C)c2)c1	-1.3	0.0	0.0	130.0*	105.0	100.0	0.0	100.0
O=C(NC(N1CCOCC1)C(Cl)(Cl)Cl)c1ccccc1Cl (configuration not stated)	5.3	2.0	-6.0	84.0	55.0*[inhibitor]	106.0	8.0	107.0
COCCNC(=O)C1=NOC(Cn2cc(C#N)c(=O)n(C)c2=O)C1 (configuration not stated)	-0.3	1.0	6.0	145.0*	129.0	100.0	4.0	108.0
Cc1ccc(NS(=O)(=O)c2cccc(C(=O)N3CCCCCCC3)c2)cc1	-3.6	0.0	/	/	/	/	/	/
Cc1cccc2c1-c1sc(C(=O)N3CCCCC3)cc1CO2	7.4	3.0	1.0	97.0	99.0	/	/	/
Cc1ccc2c(c1)NC(=O)[C@@]1(C)[C@@H](c3ccccc3)[C@H]3COc4ccccc4[C@@H]3N1C2=O	1.5	/	/	/	/	/	/	/
CCCn1c(N)c(C(=O)CSc2nnc(-c3cccs3)n2C2CC2)c(=O)[nH]c1=O	-1.4	1.0	/	/	/	/	/	/
O=C(OCC(=O)N1CCC(Cc2ccccc2)CC1)c1cccnc1Cl	-1.6	0.0	/	/	/	/	/	/
O=C(c1ccccc1)c1ccc2ccccc2c1	-8.8	/	/	/	/	/	/	/
COc1ccccc1NC(=O)C(=O)N/N=C/c1ccc([N+](=O)[O-])s1	12.2	/	-21.0	63.0*[inhibitor]	60.0*[inhibitor]	120.0	10.0	103.0
Clc1ccc(-n2cnnn2)cc1	0.1	0.0	5.0	104.0	102.0	/	/	/
COc1ccc(C2c3[nH]c4ccccc4c3C[C@H]3C(=O)N(C4CCN(Cc5ccccc5)CC4)CC(=O)N23)cc1OC (some centres not stated)	-0.1	0.0	14.0	106.0	116.0	/	/	/
CC(C)CNC(=O)CSc1nnc2ccccn12	1.9	1.0	-4.0	53.0*[inhibitor]	77.0	105.0	-2.0	103.0
CC(C)[C@H](NS(=O)(=O)c1ccccc1)C(=O)Nc1nccs1	/	0.0	/	/	/	/	/	/
Cc1nn(CCOc2ccccc2)c(=O)n1-c1ccc(Cl)cc1	0.5	0.0	4.0	141.0*	123.0	102.0	-1.0	103.0
CN(C)c1ccc(N2CC(C)(C)C2=O)cc1	4.2	0.0	-17.0	90.0	80.0	/	/	/
CC(=O)Nc1cccc(Cn2cccn2)c1	/	/	-4.0	96.0	93.0	/	/	/
CCc1cc2ccc(OC)cc2nc1SCC(=O)Nc1cc(C)on1	4.4	2.0	5.0	123.0*	117.0	98.0	-1.0	103.0
COC(=O)/C(=C/c1ccc2c(c1)c1ccccc1n2C)NC(=O)c1ccccc1	-10.6	2.0	-1.0	73.0*[inhibitor]	99.0	105.0	-1.0	105.0
